In the supplement of paper PMC8728848:
This excerpt belongs to a sample that is enriched for the strongest signals.

Columns and labels:
Assay in all cases: glycan array binding signal (z-score within array); higher = stronger binding
Conditions in all cases: glycan notation: IUPAC condensed, linker removed
[1] = target: Fuc(a1-2)Gal(b1-3)GalNAc(b1-3)Gal(a1-4)Gal(b1-4)Glc
Outline: (§1)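 The binding signal is a Z-score computed within each array and averaged over linkers. Arrays of the same protein sequence at different concentrations or buffers were also averaged together. Data originate from 3228 arrays in the Consortium for Functional Glycomics database, kept only where the protein sequence was available.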

[2] = target: Fuc(a1-2)Gal(b1-3)GlcNAc(b1-3)Gal(b1-4)Glc
Outline: as §1

[3] = target: Fuc(a1-2)Gal(b1-3)[Fuc(a1-4)]GlcNAc
Outline: as §1

Fuc(a1-2)Gal(b1-4)Glc = target: Fuc(a1-2)Gal(b1-4)Glc
Outline: as §1

[4] = target: Fuc(a1-2)[Gal(a1-3)]Gal(b1-4)GlcNAc(b1-2)Man(a1-3)[Fuc(a1-2)[Gal(a1-3)]Gal(b1-4)GlcNAc(b1-2)Man(a1-6)]Man(b1-4)GlcNAc(b1-4)GlcNAc
Outline: as §1

[5] = target: Fuc(a1-2)[Gal(a1-4)]Gal(b1-4)GlcNAc
Outline: as §1

[6] = target: Fuc(a1-2)[GalNAc(a1-3)]Gal(b1-3)GlcNAc(b1-2)Man(a1-3)[Fuc(a1-2)[GalNAc(a1-3)]Gal(b1-3)GlcNAc(b1-2)Man(a1-6)]Man(b1-4)GlcNAc(b1-4)GlcNAc
Outline: as §1

[7] = target: Fuc(a1-2)[GalNAc(a1-3)]Gal(b1-4)[Fuc(a1-3)]GlcNAc(b1-3)GalNAc
Outline: as §1

[8] = target: Fuc(a1-3)[Gal(b1-4)]GlcNAc(b1-6)GalNAc
Outline: as §1

[9] = target: Gal(a1-3)Gal(b1-3)GlcNAc(b1-2)Man(a1-3)[Gal(a1-3)Gal(b1-3)GlcNAc(b1-2)Man(a1-6)]Man(b1-4)GlcNAc(b1-4)GlcNAc
Outline: as §1

[10] = target: Gal(a1-3)Gal(b1-3)GlcNAc(b1-3)GalNAc
Outline: as §1

Gal(a1-3)GalNAc = target: Gal(a1-3)GalNAc
Outline: as §1

Gal(b1-3)Gal = target: Gal(b1-3)Gal
Outline: as §1

Gal(b1-3)Gal(b1-4)GlcNAc = target: Gal(b1-3)Gal(b1-4)GlcNAc
Outline: as §1

Gal(b1-3)GalNAc = target: Gal(b1-3)GalNAc
Outline: as §1

[11] = target: Gal(b1-3)GalNAc(a1-3)[Fuc(a1-2)]Gal(b1-4)Glc
Outline: as §1

Gal(b1-3)GalNAc(b1-3)Gal = target: Gal(b1-3)GalNAc(b1-3)Gal
Outline: as §1

[12] = target: Gal(b1-3)GalNAc(b1-4)Gal(b1-4)Glc
Outline: as §1

[13] = target: Gal(b1-3)GalNAc(b1-4)[Neu5Ac(a2-3)]Gal(b1-4)Glc
Outline: as §1

Gal(b1-3)GlcNAc6S = target: Gal(b1-3)GlcNAc6S
Outline: as §1

[14] = target: Gal(b1-3)[Fuc(a1-4)]GlcNAc
Outline: as §1

[15] = target: Gal(b1-3)[GlcNAc(b1-6)]GalNAc
Outline: as §1

[16] = target: Gal(b1-3)[Neu5Ac(a2-6)]GalNAc
Outline: as §1

Gal(b1-4)Glc6S = target: Gal(b1-4)Glc6S
Outline: as §1

[17] = target: Gal(b1-4)GlcNAc(b1-2)Man(a1-3)Man(b1-4)GlcNAc(b1-4)GlcNAc
Outline: as §1

[18] = target: Gal(b1-4)GlcNAc(b1-2)Man(a1-3)[GlcNAc(b1-4)][Gal(b1-4)GlcNAc(b1-2)Man(a1-6)]Man(b1-4)GlcNAc(b1-4)GlcNAc
Outline: as §1

[19] = target: Gal(b1-4)GlcNAc(b1-2)[Gal(b1-4)GlcNAc(b1-6)]Man(a1-6)[Gal(b1-4)GlcNAc(b1-2)Man(a1-3)]Man(b1-4)GlcNAc(b1-4)[Fuc(a1-6)]GlcNAc
Outline: as §1

[20] = target: Gal(b1-4)GlcNAc(b1-3)Gal(b1-4)GlcNAc(b1-3)GalNAc
Outline: as §1

[21] = target: Gal3S(b1-4)[Fuc(a1-3)]GlcNAc
Outline: as §1

Gal3S6S(b1-4)GlcNAc6S = target: Gal3S6S(b1-4)GlcNAc6S
Outline: as §1

Gal6S(b1-4)GlcNAc6S = target: Gal6S(b1-4)GlcNAc6S
Outline: as §1

GlcA(b1-6)Gal = target: GlcA(b1-6)Gal
Outline: as §1

[22] = target: GlcNAc(a1-6)Gal(b1-4)GlcNAc
Outline: as §1

[23] = target: GlcNAc(b1-2)Man(a1-3)[GlcNAc(b1-4)][GlcNAc(b1-2)Man(a1-6)]Man(b1-4)GlcNAc(b1-4)[Fuc(a1-6)]GlcNAc
Outline: as §1

[24] = target: GlcNAc(b1-3)Gal(b1-4)GlcNAc(b1-3)Gal(b1-4)GlcNAc(b1-3)Gal(b1-4)GlcNAc(b1-2)Man(a1-3)[GlcNAc(b1-3)Gal(b1-4)GlcNAc(b1-3)Gal(b1-4)GlcNAc(b1-3)Gal(b1-4)GlcNAc(b1-2)Man(a1-6)]Man(b1-4)GlcNAc(b1-4)[Fuc(a1-6)]GlcNAc
Outline: as §1

[25] = target: GlcNAc(b1-3)[GlcNAc(b1-4)][GlcNAc(b1-6)]GlcNAc
Outline: as §1

[26] = target: Man(a1-2)Man(a1-6)[Man(a1-3)]Man(a1-6)[Man(a1-2)Man(a1-2)Man(a1-3)]Man
Outline: as §1

[27] = target: Man(a1-3)[Man(a1-6)]Man(a1-6)[Man(a1-3)]Man
Outline: as §1

[28] = target: Neu5Ac(a2-3)Gal(b1-4)GlcNAc(b1-3)Gal(b1-4)[Fuc(a1-3)]GlcNAc
Outline: as §1

[29] = target: Neu5Ac(a2-3)Gal(b1-4)[Fuc(a1-3)]GlcNAc(b1-3)Gal(b1-4)[Fuc(a1-3)]GlcNAc(b1-3)Gal(b1-4)[Fuc(a1-3)]GlcNAc
Outline: as §1

[30] = target: Neu5Ac(a2-3)Gal(b1-4)[Fuc(a1-3)]GlcNAc6S
Outline: as §1

[31] = target: Neu5Ac(a2-6)Gal(b1-4)GlcNAc
Outline: as §1

[32] = target: Neu5Ac(a2-6)Gal(b1-4)GlcNAc(b1-2)[Neu5Ac(a2-6)Gal(b1-4)GlcNAc(b1-4)]Man(a1-3)[GlcNAc(b1-4)][Neu5Ac(a2-6)Gal(b1-4)GlcNAc(b1-2)[Neu5Ac(a2-6)Gal(b1-4)GlcNAc(b1-6)]Man(a1-6)]Man(b1-4)GlcNAc(b1-4)GlcNAc
Outline: as §1

[33] = target: Neu5Ac(a2-6)Gal(b1-4)GlcNAc(b1-3)Gal(b1-4)GlcNAc
Outline: as §1

[34] = target: Neu5Ac(a2-6)Gal(b1-4)GlcNAc(b1-3)GalNAc
Outline: as §1

[35] = target: Neu5Ac(a2-8)Neu5Ac(a2-8)Neu5Ac(a2-8)Neu5Ac(a2-3)[GalNAc(b1-4)]Gal(b1-4)Glc
Outline: as §1

[36] = target: Neu5Ac9Ac(a2-3)Gal(b1-4)GlcNAc
Outline: as §1

[37] = target: Neu5Gc(a2-8)Neu5Gc(a2-3)Gal(b1-4)GlcNAc
Outline: as §1

B1: CFEM-PPl (Pichia pastoris), F2QPV1 (protein)
chain: AVATPPACLLACAAEVVKESSDCDALNNIQCICENEGSAIHACLESTCPDGLSSTALQSFEDVCESVGTEANLDE
- glycan array binding signal (z-score) [1]: -0.182
- glycan array binding signal (z-score) [2]: -0.261
- glycan array binding signal (z-score) [3]: -0.299
- glycan array binding signal (z-score) (Fuc(a1-2)Gal(b1-4)Glc): -0.216
- glycan array binding signal (z-score) [4]: -0.252
- glycan array binding signal (z-score) [5]: -0.168
- glycan array binding signal (z-score) [6]: -0.271
- glycan array binding signal (z-score) [7]: 2.17
- glycan array binding signal (z-score) [8]: 0.273
- glycan array binding signal (z-score) [9]: -0.051
- glycan array binding signal (z-score) [10]: -0.151
- glycan array binding signal (z-score) (Gal(a1-3)GalNAc): -0.249
- glycan array binding signal (z-score) (Gal(b1-3)Gal): 8.35
- glycan array binding signal (z-score) (Gal(b1-3)Gal(b1-4)GlcNAc): 4.73
- glycan array binding signal (z-score) (Gal(b1-3)GalNAc): 4.58
- glycan array binding signal (z-score) [11]: 0.63
- glycan array binding signal (z-score) (Gal(b1-3)GalNAc(b1-3)Gal): 7.59
- glycan array binding signal (z-score) [12]: 11.5
- glycan array binding signal (z-score) [13]: 1.48
- glycan array binding signal (z-score) (Gal(b1-3)GlcNAc6S): 0.224
- glycan array binding signal (z-score) [14]: -0.109
- glycan array binding signal (z-score) [15]: 1.52
- glycan array binding signal (z-score) [16]: 8.06
- glycan array binding signal (z-score) (Gal(b1-4)Glc6S): 0.326
- glycan array binding signal (z-score) [17]: -0.158
- glycan array binding signal (z-score) [18]: -0.371
- glycan array binding signal (z-score) [19]: 0.199
- glycan array binding signal (z-score) [20]: -0.058
- glycan array binding signal (z-score) [21]: -0.308
- glycan array binding signal (z-score) (Gal3S6S(b1-4)GlcNAc6S): -0.019
- glycan array binding signal (z-score) (Gal6S(b1-4)GlcNAc6S): 0.881
- glycan array binding signal (z-score) (GlcA(b1-6)Gal): 1.49
- glycan array binding signal (z-score) [22]: 1.68
- glycan array binding signal (z-score) [23]: -0.286
- glycan array binding signal (z-score) [24]: -0.05
- glycan array binding signal (z-score) [25]: -0.262
- glycan array binding signal (z-score) [26]: -0.274
- glycan array binding signal (z-score) [27]: -0.201
- glycan array binding signal (z-score) [28]: -0.181
- glycan array binding signal (z-score) [29]: -0.258
- glycan array binding signal (z-score) [30]: -0.175
- glycan array binding signal (z-score) [31]: -0.156
- glycan array binding signal (z-score) [32]: -0.31
- glycan array binding signal (z-score) [33]: -0.404
- glycan array binding signal (z-score) [34]: -0.218
- glycan array binding signal (z-score) [35]: -0.099
- glycan array binding signal (z-score) [36]: -0.318
- glycan array binding signal (z-score) [37]: -0.14
